High-throughput results from PubChem.
SMARCA2 act: SMARCA2 function activation, primary screen; MG213 cells, MMTV-luciferase reporter, dexamethasone, overnight; activation, % at 9.1 µM; 370,000 tested, 1% active; AID 652017; in the data active = activation above about 7.8%
DAX1 inh-1: inhibits human nuclear receptor DAX1; P51843; HEK293 Gal4-DAX1 luciferase reporter, luminescence; inhibition, % at 6.75 µM; 340,000 tested, 0.99% active;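 active = inhibition above the mean over all tested compounds plus 3 SD, cut at about 4.2% in these data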;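 note: inhibition shows as a rise in luminescence from relieved DAX1 repression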
Target sequence (P51843 207-470 limits assumed): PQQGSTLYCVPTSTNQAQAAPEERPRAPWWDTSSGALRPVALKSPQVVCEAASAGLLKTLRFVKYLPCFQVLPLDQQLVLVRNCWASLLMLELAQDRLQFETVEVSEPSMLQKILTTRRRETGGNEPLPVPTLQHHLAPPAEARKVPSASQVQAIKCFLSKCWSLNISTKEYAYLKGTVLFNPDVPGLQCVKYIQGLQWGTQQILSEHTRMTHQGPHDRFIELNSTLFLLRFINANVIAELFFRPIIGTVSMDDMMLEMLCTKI
ssDAF-12 act: S. stercoralis DAF-12 activation, primary screen; HEK293 ssDAF-12/GRIP1 lit1-tk-luc reporter, luminescence; % of 3 µM dafachronic acid response; 370,000 tested, 1% active; activation, % at 6.8 µM;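 active = activation above the mean over all tested compounds plus 3 SD, cut at about 0.9% in these data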
DAX1 inh-2: DAX1 (NR0B1) inhibition, primary screen. HEK293T StAR-luciferase reporter, SF-1/DAX-1 repression relief. 370,000 tested, 1.1% active. inhibition, % at 6.8 µM. AID 652010;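 active = inhibition above the mean over all tested compounds plus 3 SD, cut at about 3.6% in these data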;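 note: higher inhibition means more luminescence from relief of DAX-1 repression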
hcDAF12 agonist: H. contortus DAF-12 activation, primary screen; HEK293 hcDAF-12 lit1-tk-luc reporter, luminescence; 0% DMSO, 100% Δ7-dafachronic acid; activation, % at 6.8 µM; 370,000 tested, 1.4% active;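 active = activation above the mean of all tested compounds plus 3 SD, cut at about 5.5% in these data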
hgDAF12 agonist: hgDAF-12 agonism, primary luciferase screen; HEK293 GAL4-hgDAF12 UAS-luciferase reporter, agonist luminescence; normalized to butyrate control; activation, % at 6.8 µM; 370,000 tested, 1.8% active;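 active = activation above a cutoff set at the mean of all screened compounds plus 3 SD, cut at about 10% in these data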
SMARCA2 act conf: SMARCA2 activation, confirmation screen; shares compounds with SMARCA2 act; MG213 cells, MMTV-luciferase with dexamethasone, luminescence, overnight; MG213 cells expressing E1A, Rb sequestered; DMSO wells 0%, reference activator 100%; activation, % at 9.1 µM; 3,500 tested, 30% active;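 active = activation above its plate's cutoff, the mean activation of tested wells plus 3 SD, cut at about 7.9% in these data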
VP16 Luc act: GAL4-VP16 reporter activation counter-screen | shares compounds with SMARCA2 act | HEK293 GAL4-VP16 pG5luc reporter, luciferase luminescence; scaled: DMSO wells 0%, SAHA wells 100% | activation, % at 9.1 µM | 3,500 tested, 41% active | AID 686939;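 active = activation above the solvent-only control well mean plus 3 SD, averaged across control plates, cut at about 5.2% in these data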
Of the large screens only hits and unclear results are named; the others gave an inactive call (follow-up assays come after a bar, where shown). Sampled rows, rich in hits. Any-hit rate of the full collection: about 4.8%.

COc1ccc(Cl)cc1C(=O)Nc1ccc(NC(C)=O)cc1	none
COc1ccc(C2=NN(C(=O)CN3CCOCC3)C(c3nc4ccccc4[nH]3)C2)cc1 (configuration not stated)	SMARCA2 act 11 | SMARCA2 act conf inactive | VP16 Luc act 7.6
CC12CN3CC(C)(CN(C1)C3c1ccc3c(c1)OCO3)C2O (configuration not stated)	none
CCCn1nc(C(=O)N2CCN(c3ccccn3)CC2)c2ccccc2c1=O	SMARCA2 act 8.1 | SMARCA2 act conf inactive | VP16 Luc act inactive
Cc1n[nH]c(=S)n1/N=C/c1cccc(OCc2ccccc2)c1	SMARCA2 act 8.6 | SMARCA2 act conf inactive | VP16 Luc act inactive
COc1ccc(C(CNC(=O)c2ccc(NS(=O)(=O)c3ccc(F)c(C)c3)cc2)N2CCCC2)cc1 (configuration not stated)	none
O=C1CN(c2nc(-c3cccnc3)nc3scc(-c4ccccc4)c23)CCN1	none
O=C(Cc1ccc(-c2ccccc2)cc1)Nc1ccccn1	SMARCA2 act 9.9 | SMARCA2 act conf 16.3 | VP16 Luc act inactive
COc1ccc(NC2CCCN(C(=O)CN3C(=O)c4ccccc4C3=O)C2)cc1OC (configuration not stated)	SMARCA2 act 8.0 | SMARCA2 act conf inactive | VP16 Luc act inactive
O=C(/C=C/c1ccc(-c2ccccc2)o1)c1ccccc1	SMARCA2 act 11.8 | SMARCA2 act conf 20.5 | VP16 Luc act inactive
CCC1C(=O)n2nc(-c3ccccc3)cc2N=C1C (configuration not stated)	SMARCA2 act 10.4 | SMARCA2 act conf 11.9 | VP16 Luc act 9.2
COc1cc(Nc2c3ccccc3nc3ccccc23)cc(OC)c1OC	SMARCA2 act 8.2, hcDAF12 agonist 5.7 | SMARCA2 act conf 31 | VP16 Luc act inactive
O=C(CC1(O)C(=O)Nc2cc(Cl)cc(Cl)c21)c1ccncc1 (configuration not stated)	SMARCA2 act 11.1 | SMARCA2 act conf inactive | VP16 Luc act inactive
COc1ccc(CCNC(=O)CC2Oc3ccc(Cl)cc3NC2=O)cc1OC (configuration not stated)	none
Oc1ccccc1CNc1cnc2ccccc2c1	SMARCA2 act 11.1 | SMARCA2 act conf 9.5 | VP16 Luc act 8.8
CCN(CC)CCn1c(=N)n(CC(O)COc2cccc(C)c2)c2ccccc21 (configuration not stated)	SMARCA2 act 8.3 (no result: DAX1 inh-1) | SMARCA2 act conf inactive | VP16 Luc act inactive
COc1ccc(-n2c(=O)c3c4c(sc3n(CC(=O)Nc3cc(C)[nH]n3)c2=O)CCCC4)c(OC)c1	none
Nc1ccnc(Oc2ccc(F)cc2)c1	SMARCA2 act 18 | SMARCA2 act conf inactive | VP16 Luc act inactive
CC1CCC(NC(=O)C(C)N2C(=O)C3CCCCC3C2=O)CC1 (configuration not stated)	SMARCA2 act 9.3 | SMARCA2 act conf inactive | VP16 Luc act inactive
COc1ccc(C2=Nc3ccccc3N(C(=O)c3ccncc3)C2C(=O)NC(C)C)cc1 (configuration not stated)	SMARCA2 act 9.7 (no result: DAX1 inh-1) | SMARCA2 act conf inactive | VP16 Luc act inactive
Cc1cc(C)cc(C(=O)OCC(=O)NCc2cccs2)c1	none
COc1cccc2sc(Nc3nnc(-c4cccs4)o3)nc12	SMARCA2 act 15.2 | SMARCA2 act conf inactive | VP16 Luc act 14.1
O=C(/C=C/c1ccccc1)Nc1cccc(C(=O)NCc2ccccc2)c1	none (no result: DAX1 inh-1)
COc1ccc(C2C(C(=O)N3CCN(c4ccccn4)CC3)CCC(=O)N2c2cc(OC)c(OC)c(OC)c2)cc1 (configuration not stated)	SMARCA2 act 8.0 | SMARCA2 act conf inactive | VP16 Luc act inactive
CC(=O)N1CCn2c3c(c4cc(C)ccc42)CCCC31 (configuration not stated)	SMARCA2 act 8.7 | SMARCA2 act conf inactive | VP16 Luc act inactive
COc1ccc2cc(C#N)c(SCC(=O)NNC(=O)Cc3ccccc3)nc2c1	SMARCA2 act 9.1 | SMARCA2 act conf inactive | VP16 Luc act inactive
CCC1Cc2c(nc(N)c3c(N)nc(N4CCOCC4)c(C#N)c23)O1 (configuration not stated)	none
Oc1[nH]c2ccccc2c1N=Nc1nc2ccccc2s1	none
O=S(=O)(CC1NCc2ccccc21)NC1CCCC1 (configuration not stated)	none (no result: DAX1 inh-1)
CNC(=S)Nc1sc2c(c1C(=O)OC)CCC2	SMARCA2 act 9.1 | SMARCA2 act conf inactive | VP16 Luc act inactive
Cc1ccc(/C=C/C(=O)c2ccccc2O)cc1	none
CN(C(=O)CC1C(=O)NCCN1Cc1cccc(F)c1F)C1CCOCC1 (configuration not stated)	none
Cc1cccc(OCC(=O)O/N=C(\N)c2ccccn2)c1C	SMARCA2 act 9.2 | SMARCA2 act conf 10 | VP16 Luc act 7.0
Nc1ccc2nc(CCCCc3nc4ccccc4[nH]3)[nH]c2c1	none
CCCCOC(=O)c1ccc(NC(=O)C(CCS(C)(=O)=O)NC(C)=O)cc1 (configuration not stated)	none
CC(=O)c1cccc(NC(=O)c2cnccn2)c1	none
CCN(CC)S(=O)(=O)c1ccc(C)c(C(=O)Oc2cccc(-c3cnc4ccccc4n3)c2)c1	none
Cc1ccc(NC(=O)CSC2=NN3CCCC(=O)N=C3S2)c(C)c1	none
O=C(C1CC1)N1CCc2cc(Br)cc(S(=O)(=O)N3CCOCC3)c21	none
COc1ccc(-c2csc(NCc3ccco3)n2)cc1	SMARCA2 act 9.2 | SMARCA2 act conf 9.5 | VP16 Luc act 12.8
CN(C)Cc1ccc(CNC(=O)c2ccc(Cl)c(S(=O)(=O)NC3CC3)c2)cc1	SMARCA2 act 9.0 | SMARCA2 act conf inactive | VP16 Luc act inactive
O=C(COc1ccccc1)NN1C(=O)CSC1=S	none
COc1ccc(C/C(N)=N/O)cc1	none
Cc1ccc(C)c(S(=O)(=O)N2CCCC2CNC(=O)C(=O)NCc2ccccc2)c1 (configuration not stated)	none
CCOC(=O)C(C)Sc1nc2c([nH]c3ccccc32)c(=O)n1C (configuration not stated)	none
CCOC(=O)C1(CCOC)CCN(C(=O)c2sccc2C)CC1	none
COc1ccc2nc(-c3ccco3)c(-c3ccco3)nc2c1	SMARCA2 act 10.8 | SMARCA2 act conf inactive | VP16 Luc act 9.2
O=C1CCc2cc(Br)ccc2O1	SMARCA2 act 8.7 | SMARCA2 act conf inactive | VP16 Luc act inactive
O=C(Nc1ccc2ncccc2c1)Nc1ccc2ncccc2c1	none
Cc1cccc(NC(=S)NCc2ccc3c(c2)OCO3)c1	none
O=C1NC(c2ccc(Br)cc2)=N/C1=C/c1ccco1	SMARCA2 act 8.1 | SMARCA2 act conf inactive | VP16 Luc act 10.7
